Compound activity from PubChem.
ATG4B inhibitor = inhibitors of human ATG4B cysteine protease; inhibition, % at 8.33 µM; ATG4B cleavage of LC3-PLA2, NBD-HPC fluorescence, 1 h; actives 0.51% (n = 340,000); AID 504462; Q9Y4P1; in the data active = inhibition above about 40%
Target sequence (Q9Y4P1 whole entry, looked up): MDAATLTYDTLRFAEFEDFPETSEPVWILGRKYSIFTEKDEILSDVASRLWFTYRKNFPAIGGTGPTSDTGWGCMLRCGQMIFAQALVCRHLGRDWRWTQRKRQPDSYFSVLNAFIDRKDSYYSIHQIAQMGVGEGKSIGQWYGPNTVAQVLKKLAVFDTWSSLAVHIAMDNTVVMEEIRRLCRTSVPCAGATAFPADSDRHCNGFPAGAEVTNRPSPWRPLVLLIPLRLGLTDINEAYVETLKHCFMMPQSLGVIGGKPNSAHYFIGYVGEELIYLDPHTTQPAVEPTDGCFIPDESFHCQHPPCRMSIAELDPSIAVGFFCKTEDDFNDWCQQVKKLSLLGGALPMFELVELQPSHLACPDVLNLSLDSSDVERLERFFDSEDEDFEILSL
Myeloid diff 2 = myeloid differentiation induction | ER-HoxA9 myeloid progenitors, lysozyme-GFP differentiation, flow cytometry | calls only at 10 µM | actives 1% (n = 360,000) | AID 624256;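 active = normalized GFP-positive differentiation at or above the plate's own cutoff, the solvent-only control mean plus 3 SD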;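 note: cells exposed to compound for four days before flow analysis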
CHRM1 PAM = positive allosteric modulators of human M1 muscarinic receptor; actives 0.088% (n = 360,000); CHO-K1 hM1, Fluo-8 calcium fluorescence, ACh EC20; 0% = ACh EC20, 100% = maximal ACh; activation, % at 3 µM; P11229; in the data active = activation above about 19%, passing the limit was not always enough
SKN-1 block = inhibitors of C. elegans SKN-1; C. elegans VP596 Pgst-4::GFP/RFP ratio, acrylamide-induced, 24 h; inhibition, % at 21.8 µM; actives 0.49% (n = 360,000);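 active = interference check ratio from 0.5 to 1.5 plus GFP to RFP signal ratio inhibition reaching or exceeding a fixed threshold, cut at about 30% in these data, passing the limit was not always enough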
CHRM1 antagonist = antagonists of human M1 muscarinic receptor. inhibition, % at 3 µM. actives 1.3% (n = 360,000). P11229. CHO-K1 hM1, Fluo-8 calcium fluorescence, ACh EC80 antagonist. AID 588852;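 active = percent inhibition above its own plate's cutoff, namely the mean of that plate's compound wells plus 3 SD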;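 note: peak over basal fluorescence ratio during 140 s after agonist addition; 0% = ACh EC80 plus DMSO and 100% = DMSO alone without agonist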
CHRM1 agonist = activates human CHRM1 receptor; P11229; CHO-K1 hM1, Fluo-8 calcium fluorescence, agonist mode; 0% DMSO, 100% acetylcholine EC100; activation, % at 3 µM; actives 0.33% (n = 360,000);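 active = activation above the run's mean compound activation plus 3 SD, cut at about 16% in these data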;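 note: peak over basal fluorescence ratio within a 140 s kinetic read after compound addition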
Numbers without * were called inactive; i = inactive; ? = inconclusive; · = no result shown; + = active, no number. The list is not random: actives were taken first. Their share in the collection is about 3.5%.

SMILES	ATG4B inhibitor	Myeloid diff 2	CHRM1 PAM	SKN-1 block	CHRM1 antagonist	CHRM1 agonist
COc1ccc(CN(C)C(=O)c2cc(-c3ccc(OC)c(OC)c3)nc3ccccc23)c(OC)c1	-14	i	-8	2	29*	-2
Cc1ccc(OCCCCN(C)Cc2ccccc2)c(Br)c1	22	+	-12	2	6	-6
Cc1ccc(Cl)cc1N1CCN(C(=O)c2ccccc2SCC(=O)N2CCCC2)CC1	-9	i	0	-8	6	-3
O=C(CNC(=O)[C@@H]1Cc2ccccc2CN1)Nc1ccc2c(c1)OCO2	8	+	-2	-3	0	-3
Fc1ccc(-c2csc(Nc3ccccn3)n2)c(F)c1	5	i	6	60*	-24	-6
Cc1nc(C)c(C(=O)N/N=C/c2cc(Br)ccc2O)s1	-2	?	4	1	-1	0
COc1ccc(NC(=O)c2cncn2-c2ccccc2)cc1	1	i	5	-1	-6	-4
OC[C@@H]1CN(Cc2ccco2)C[C@H](n2cnc3c(NC4CCCC4)ncnc32)O1	·	i	1	14	0	-2
CN1/C(=C\C(=O)COC(=O)CNC(=O)c2ccc3ccccc3c2)C(C)(C)c2ccccc21	-6	i	-1	40*	4	-9
COc1cc(C2c3[nH]c4ccccc4c3C[C@H]3C(=O)N(C4CC4)CC(=O)N23)ccc1OC(C)C (stereo not given in full)	5	i	11	3	-15	-3
CCCCCCCN1C(N(C)C)=NC[C@@H]1Cc1ccccc1	-8	i	-27	13	29	-12
Cc1onc(-c2c(Cl)cccc2Cl)c1C(=O)c1c[nH]c(C(=O)NCCCN2CCOCC2)c1	-4	i	-22	9	76*	-6
CC(C)(C)OC(=O)NCCCC[C@H](NC(=O)c1nc[nH]c1C(=O)NCC(=O)OCc1ccccc1)C(=O)OC(C)(C)C	5	i	-4	-3	11	-3
COCCn1c(C)cc(C(=O)COC(=O)/C=C/c2c(C)nn(C3CCS(=O)(=O)C3)c2Cl)c1C (stereo not given)	-7	i	3	4	-10	-1
CNS(=O)(=O)c1ccc(C(C)(C)C)cc1	-6	i	9	-7	-2	-12
O=C(c1ccc2c(c1)OCO2)C1CCCN(C2CCN(CCc3ccccc3)CC2)C1 (stereo not given)	13	i	-35	3	74*	-14
COc1ccc(Cl)cc1-c1cc(C(=O)NCc2ccccc2)[nH]n1	·	i	4	16	-11	-8
Cc1ccc(-n2cc(CCCCCCCCC(=O)O)nn2)cc1	-11	i	10	16	-15	0
COC(=O)c1cccc(NC(=O)Nc2ccc(Cl)c(Cl)c2)c1	12	i	-23	13	43*	4
CCOCc1nc(N)nc(N)c1-c1cccc(Cl)c1	·	?	1	-2	1	-3
COc1cc(/C=C(\C#N)c2nnc(N3CCOCC3)n2-c2ccccc2)ccc1O	-2	i	1	4	7	-4
O=Cc1cc2ccccc2nc1SCc1ccc(Cl)cc1	5	i	2	3	-1	-2
N#C/C(=C/c1ccc(O)cc1)C(=O)NCc1ccc(Cl)cc1	3	i	3	15	7	8
COc1cc(N2CCCC2)c(OC)cc1/C=C1/NC(=S)NC1=O	2	+	-18	9	31	53*
CCN1CCN(C(=O)c2ccc(Sc3ccccc3Cl)c([N+](=O)[O-])c2)CC1	0	i	-26	3	21	-10
CCOC(=O)CC1CCCCN1C(=O)c1cc(COc2cccc3cnccc23)on1 (stereo not given)	23	?	-20	-17	72*	6
O=C(CN1C(=O)NC2(CCCCCCC2)C1=O)NCc1ccccc1	-6	i	17	0	-14	-1
O=c1c2ccccc2oc2ccc(-c3ccc4cc[nH]c4c3)cc12	12	i	11	70*	-10	-2
COc1ccc(NC(=O)CC2(CC(=O)N3CCOCC3)CCCC2)cc1Cl	8	i	-17	-2	56*	-8
Cc1ccc(S(=O)(=O)N2CCN(C(=O)COC(=O)CCOc3ccc(C(C)(C)C)cc3)CC2)cc1	-7	i	-11	-3	34*	3
